Source: PubChem BioAssay (National Center for Advancing Translational Sciences (NCATS))
Shiga toxin inh: Shiga toxin inhibition; AID 2315; 290,000 compounds, 9.2% hits; inhibition, % at 38.7 µM; Vero cells, Shiga toxin protein synthesis inhibition reporter; in the data active = inhibition mostly above about 28%, no sharp cut-off; inactive = mostly below about 43%; note: 0% is about no effect
Pf growth 48h: inhibits P. falciparum growth in the first generation, 48 h; P. falciparum luciferase growth in erythrocytes, 48 h; Potency, µM (series often up to 28.7 µM), for the others: at the top dose activity change, negative = inhibition, hits mostly inhibitors; 310,000 compounds, 5.9% hits; AID 504832; note: potency is the fitted concentration of half-maximal effect; % is set by controls: 0 for no effect and ±100 for the full control effect
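Here the parasites carry a stable luciferase gene and grow inside erythrocytes in Albumax-based RPMI medium with compound for one erythrocytic cycle. Activity is scored as loss of luminescent signal.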
NS1 function inh: blocks influenza NS1 protein function; AID 2326; 270,000 compounds, 0.4% hits; Potency, µM (series often up to 46.1 µM), for the others: at the highest dose activity, positive = more growth; calls by dose curve; note: potency is the fitted concentration of half-maximal effect; actives are rising curves; nearly all actives have a fitted effect of over 50% in size
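In this qHTS, NS1 from influenza A is expressed in budding yeast, where it slows growth. Cells are switched from glucose to 2% galactose medium (pH 6.0, -URA), treated with compound, and growth recovery is read at OD600.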
CHX counter: affects cycloheximide protein synthesis inhibition readout, counter-screen. max response, %. 300,000 compounds, 12% hits. cell reporter, cycloheximide protein synthesis inhibition counterscreen; in the data active = max response mostly above about 13%, no sharp cut-off; inactive = mostly below about 14%; note: read at 38.3 µM for the half of the compounds with a filed dose; 0% is about no effect
Pf growth 96h: P. falciparum growth inhibition at 96 hours | P. falciparum luciferase reporter growth, 96 h | Potency, µM (titrated, usually from 28.7 µM), for inactives: at the highest dose activity change, negative = inhibition, most hits filed as inhibitors | 320,000 compounds, 6.9% hits; note: potency is the fitted concentration of half-maximal effect; % is set by controls: 0 for no effect and ±100 for the full control effect
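Readout is luminescence from an integrated firefly luciferase in P. falciparum. Red cells, 2% hematocrit and 0.05% parasitemia final, were cultured with compound through two parasite generations (96 hours) at 37 C, 5% CO2.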
Sm TGR inh: blocks Schistosoma mansoni thioredoxin glutathione reductase. 360,000 compounds, 3% hits. purified TGR, DTNB reduction, TNB absorbance 405 nm. Potency, µM (highest dose often 114 µM), for the others: at the top dose activity change, negative = inhibition, hits mostly inhibitors. Q962Y6; note: potency is the fitted concentration of half-maximal effect; % is set by controls: 0 for no effect and ±100 for the full control effect; nearly all actives have a fitted effect of over 60% in size
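First, TGR (20 nM dispensed) and NADPH were mixed with compound. Second, a 15 min room-temperature incubation followed. Third, further NADPH and then DTNB were added to start the reaction. Finally, TNB absorbance was monitored kinetically.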
The depositor's hits bear a star; i = inactive; ? = inconclusive; nt = no result shown; + = active, no number; [ ] = another dose, or the depositor's remark. The list is not random: actives were taken first. Their share in the collection is about 21%. Unless noted, calls come from the whole dose curve; as a rule, active = well fitted curve in the direction sought with a large enough effect; inconclusive = small, poorly fitted or top-dose-only effect, or another doubt; inactive = no such curve, though single readings can be large; an effect the other way counts as inactive or inconclusive.

SMILES | Shiga toxin inh | Pf growth 48h | NS1 function inh | CHX counter | Pf growth 96h | Sm TGR inh
COC(=O)C1=C(C)N=c2s/c(=C/c3cccs3)c(=O)n2C1c1ccc(F)cc1 (centres undefined) | -5 | ? | -3% | -1 | ? | -1%
CCCCSc1nc(-c2ccc(OC)cc2)ccc1C#N | nt | nt | nt | nt | nt | 3%
COc1cc(/C=N/NC(=O)c2ccc3c(c2)OCCO3)cc(Br)c1O | 41* | 8% | 1% | 32* | 1% | -17%
CCCCn1c(N)c(-c2nc3ccccc3o2)c2c([N+](=O)[O-])nn(C)c(=O)c21 | -4 | 15% | 15% | 3 | 31% | -2%
O=C(Nc1nc2ccccc2n1CCN1CCCCC1)C1CCCCC1 | -10 | ? | 3% | -4 | ? | -24%
Cc1cc(=O)n(CC(=O)O)c2ccccc12 | -23 | 20% | 0% | -1 | ? | 13%
Cc1c(C(=O)N(C)c2cccc(Cl)c2)cnn1-c1ccccc1 | 60* | 9.3µM* | -14% | 39* | ? | -1%
O=C(Nc1ccccc1C(F)(F)F)C(O)(c1ccccc1)C1CCCCC1 (centres undefined) | nt | ? | nt | nt | 2% | 4µM*
CCCCCc1cc(O)c2c(C)cc(=O)oc2c1 | 40 | 2.6µM* | -16% | 13* | 5% | -2%
CCCOC(=O)c1ccc(N)cc1 | nt | 19% | nt | nt | -11% | nt
CC(C)(C)c1cnnn1-c1cccc([N+](=O)[O-])c1 | -10 | 7% | 1% | 2 | ? | 0%
CCOC(=O)C(Cc1ccccc1)NC(=O)CCc1c(C)nc2nc(C)nn2c1C (centres undefined) | -16 | 6% | 4% | -4 | 7.4µM* | 9%
Cc1ccc(NC(=O)C2COc3ccccc3O2)cc1C (centres undefined) | nt | 98% | -39% | 26* | ? | -1%
CCOC(=O)c1c(NC(N)=O)sc(C)c1C | 3 | -1% | -161% | 0 | nt | -21%
Cc1ccc(C(=O)NCC(=O)Nc2cc(C)ccn2)cc1 | nt | 36% | nt | nt | 186% | -2%
COc1ccc(C(=O)C(C)N(C(=O)c2ccc(Cl)cc2Cl)N2C(=O)C3C4C=CC(C4)C3C2=O)cc1 (centres undefined) | -11 | 7.4µM* | 27% | -3 | ? | -2%
O=C(NC1CCCCC1)c1ccc2c(c1)OCCO2 | 42* | 172% | 7% | 21* | ? | -1%
COCCNC(=O)CSC1=N/C(=C/c2ccc(Cl)c(Cl)c2)C(=O)N1c1ccccc1F | -1 | -25% | 7% | -3 | ? | -14%
Cc1c(Cl)c([N+](=O)[O-])nn1Cc1ccc(C(=O)Nc2ccc(Cl)cn2)o1 | -11 | -14% | 19% | -2 | ? | -1%
COCCOC(=O)c1[nH]c2c(c1C)C(=O)C(C(=O)OC)C(C)C2 (centres undefined) | 74* | nt | ? | 34* | ? | 0%
COc1ccc([C@H]2Cc3cccc(O)c3C(=O)O2)cc1O | nt | 73% | nt | nt | 29% | -20%
O=C(Nc1ccccc1N1CCOCC1)c1cc(-c2ccncc2)nc2ccccc12 | 29 | ? | nt | 1 | 8.3µM* | -16%
Cc1ccc(CNC(=O)Cn2ccn(-c3ccc(F)c(F)c3)c(=O)c2=O)cc1 | nt | nt | nt | nt | nt | -22%
O=C(CSc1nc2ccsc2c(=O)n1Cc1ccccc1)NCc1ccco1 | + | ? | 8% | 47* | nt | -24%
COCCn1c(SCC(=O)Nc2ccccc2C(F)(F)F)nc2ccccc2c1=O | nt | 36% | -16% | -3 | ? | 8%
SMILES | Shiga toxin inh | Pf growth 48h | NS1 function inh | CHX counter | Pf growth 96h | Sm TGR inh
COc1ccc(S(N)(=O)=O)cc1C(=O)NNC(=O)CN(C)S(=O)(=O)c1ccc(Cl)cc1 | nt | 12% | nt | nt | -9% | 4%
CC(C)Cc1csc(NC(=O)c2ccc(F)cc2)c1C(=O)O | 56* | -2% | -30% | 40* | 0% | -1%
Cc1cc(C(=O)Nc2nnc(C3CCCCC3)s2)no1 | 40 | 28% | -114% | 16 | 209% | 10%
COc1cc(/C=N/NC(=O)c2cc(C34CC5CC(CC(C5)C3)C4)[nH]n2)ccc1O | 6 | ? | -4% | 2 | 12µM* | 10%
CCn1c(C)nc2cc(C(=O)NNC(=S)Nc3ccc(Cl)cc3)ccc21 | 25 | -9% | -12% | 22* | ? | -5%
COc1cc(/C=N/N=C(/N)c2nonc2N)cc(Br)c1OCc1cccc(C)c1 | 23 | ? | 1% | 21* | nt | -4%
O=C(Nc1nnc(SCc2ccccc2)s1)C1=COCCO1 | nt | 28% | nt | nt | 43% | -2%
CC(C)CNC(=O)CCCc1ccccc1 | 35* | nt | -9% | 43* | 66% | -2%
COCCn1c(C)cc(C(=O)CSc2nc3ccccc3c(=O)n2Cc2ccco2)c1C | 96* | 34% | 28% | 23* | -4% | -13%
CCOc1ccc(NC(=O)C(=O)NCCc2sc(-c3ccc(C)cc3)nc2C)cc1 | nt | nt | nt | nt | nt | 6%
Cc1ccc(C23CC4CC(CC(C(=O)OCC(=O)NC5CCS(=O)(=O)C5)(C4)C2)C3)cc1 (centres undefined) | -9 | -5% | -1% | 1 | 26% | -6%
NC(N)=N[C@@H]1C(O)[C@H](N=C(N)N)[C@@H](O)C(O)[C@H]1O (some centres undefined) | nt | nt | -3% | nt | nt | nt
CCOc1ccccc1-n1nnc(S(=O)(=O)c2ccc(C)cc2)c1N | nt | nt | nt | nt | nt | 6%
C=C(C)c1cccc(C(C)(C)NC(=O)Nc2cc(C)ccn2)c1 | 92* | 16% | -6% | 30* | ? | -1%
Cc1csc(NC(=O)c2ccc[nH]c2=O)n1 | nt | 112% | 12% | 36* | 190% | -14%
COc1ccc(C2(c3ccc(OC)cc3)NC(=O)N(CC(=O)N(C)C)C2=O)cc1 | -2 | 3% | -9% | -2 | -18% | 0%
S=C(NCc1cccs1)Nc1cc(Cl)cc(Cl)c1 | 18 | ? | -65% | 14 | ? | 11µM*
CN=C1NN=C(c2cc(C)n(-c3c(C)n(C)n(-c4ccccc4)c3=O)c2C)CS1 | -6 | ? | 14% | -3 | ? | -24%
COc1ccccc1NC(=O)c1ccc(NC(=O)C2COc3ccccc3O2)cc1 (centres undefined) | 32 | 0% | -6% | -2 | -26% | 8%
O=C(NCCC(=O)N(Cc1ccco1)Cc1cccs1)c1ccccc1Cl | nt | ? | nt | nt | ? | 45µM*
O=C(Cn1ccc(NC(=O)OCc2ccccc2)nc1=O)NCCCN1CCCC1=O | nt | 1% | nt | nt | ? | -24%
CNC(=O)c1cc(NC(=O)CCn2nc(-c3ccccc3)c3ccccc3c2=O)ccc1OC | 9 | 2.1µM* | -1% | -1 | 0.83µM* | -5%
Cc1ccccc1S(=O)(=O)Cc1ccc(C(=O)NCc2ccc(F)cc2)o1 | 11 | 3% | nt | -2 | 43% | -13%
COc1ccc(-c2ccnc(SCC(=O)c3ccc(OC)c(OC)c3)n2)cc1 | -15 | 21% | -4% | -1 | 17% | 4%
CC(C)(C)OC(=O)N1CCC(c2c(C(=O)NC3CC3)cnn2-c2ccccc2)CC1 | -4 | 12µM* | -2% | -1 | 15% | -32%
C[C@@H](N)/C(N)=N/O | nt | nt | 6% | nt | nt | nt
